Structures are written as SMILES. “And” between values parts separate entries of the source, which are not always exact repeats. Identical values can stand only once. Results filed as inconclusive are left out. A structure can be active in one record and inactive in another. The source made the active and inactive calls. Unless noted, the call rests on the fitted dose curve; in most records, active means well fitted curve in the direction sought with a large enough effect in the repeat runs; inconclusive means weak or mixed curves; inactive means no such curve, though single readings can be large; an effect the other way counts as inactive or inconclusive.

Test [1] concerns the target Estrogen receptor beta (Homo sapiens) (UniProt Q92731). In words: qHTS assay to identify small molecule antagonists of the estrogen receptor beta (ER-beta) signaling pathway (AID 1259378; active means well fitted inhibition curve with a large enough effect in the signal ratio in the repeat runs, not every such curve was filed as active; the % refers to the signal ratio; further: potency means the concentration at half of the fitted maximal effect). An outline of the steps:
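Antagonist mode: compounds added to beta-lactamase reporter HEK293T ER-beta-UAS cells stimulated with E2 (1nM final), 16 hr at 37C. LiveBLAzer B/G FRET substrate, 2 hours room temperature, fluorescence read-out.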
In general terms: qHTS replaces the single test concentration by a dilution series.

Test [2] can be described thus: qHTS assay to identify small molecule agonists of the androgen receptor (AR) signaling pathway in the presence of an antagonist - cell viability counter screen (AID 1259379). Further: nearly all actives have a fitted effect of over 25% in size. Further: potency means the concentration at half of the fitted maximal effect. The essentials: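 Nilutamide-containing (3.0uM final) MDA-kb2 cultures, 3,000 cells/well, were treated with compounds across 15 concentrations. After 16 hr at 37C with no CO2, cell viability was determined by CellTiter-Fluor fluorescence in the luciferase assay wells.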

Test [3] can be described thus: qHTS assay to identify small molecule agonists of the estrogen receptor beta (ER-beta) signaling pathway - cell viability counter screen (AID 1259380). Further: nearly all actives have a fitted effect of over 30% in size. Further: potency means the concentration at half of the fitted maximal effect. An outline of the steps:
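Steps: plate ER-beta-UAS-bla HEK293T cells, rest 6 hr; add compounds in DMSO; incubate 16 hr at 37C, 5% CO2; add FRET substrate 2 hr; add CellTiter-Glo, wait 30 min at room temperature; read luminescence.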

The nature of test [4]: qHTS assay to identify small molecule antagonists of the estrogen receptor beta (ER-beta) signaling pathway - cell viability counter screen (AID 1259382). Further: nearly all actives have a fitted effect of over 55% in size. Further: potency means the concentration at half of the fitted maximal effect. The essentials:
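Viability is scored by CellTiter-Glo luminescence (30 min, room temperature) in ER-beta-UAS-bla HEK293T wells already read for reporter fluorescence. Compound exposure lasts 16 hr at 37C alongside 1nM 17-beta-estradiol in charcoal-stripped serum medium.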

The target of test [5] is Estrogen receptor (Homo sapiens) (UniProt P03372). In words: qHTS assay to identify small molecule agonists of the estrogen receptor alpha (ER-alpha) signaling pathway in the presence of an antagonist (AID 1259383; calls by dose curve; further: nearly all actives have a fitted effect of over 15% in size; further: potency means the concentration at half of the fitted maximal effect). The essentials:
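Readout was ERE-driven luciferase luminescence in VM7Luc4E2 cells, which express full-length ER-alpha endogenously. Compounds were tested at 15 concentrations for 22hr alongside 10.0nM ICI-182,780 (final concentration).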

Test [6] in a line: qHTS assay to identify small molecule agonists or antagonists of the thyroid stimulating hormone receptor (TSHR) signaling pathway - wild type cell line counter screen (AID 1259384; calls by dose curve). The essentials: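 Counter screen in untransfected Hek293: compounds (15-point titration, triplicate) plus phosphodiesterase inhibitor Ro20-1724 added after 18 h plating; 30 min RT. Intracellular cAMP via competitive d2/cryptate immunoassay, 1 h incubation.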

Test [7] concerns the target Thyrotropin receptor (Homo sapiens) (UniProt P16473). In words: qHTS assay to identify small molecule antagonists of the thyroid stimulating hormone receptor (TSHR) signaling pathway (AID 1259385; calls by dose curve; further: nearly all actives have a fitted effect of over 20% in size; further: potency means the concentration at half of the fitted maximal effect). The essentials: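 Antagonist mode: compound-treated TSHR-expressing HEK293 cells were stimulated with 1.5 ng/mL TSH (final) in presence of Ro20-1724 for 30 min at RT. HTRF cAMP detection after 1 h; each compound tested at 15 concentrations, triplicate.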

The nature of test [8]: qHTS assay to identify small molecule agonists of the estrogen receptor alpha (ER-alpha) signaling pathway in the presence of an antagonist - cell viability counter screen (AID 1259386).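 Further: cells exposed to compounds for 22 h at 37 °C before the viability read; nearly all actives have a fitted effect of over 30% in size.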 Further: potency means the concentration at half of the fitted maximal effect. An outline of the steps: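 In this counter screen, compound effects on VM7Luc4E2 viability were tested in the presence of the antagonist ICI-182,780 at 10.0nM final. Compounds were dosed at 15 concentrations, exposure lasted 22hr, and the CellTiter-Fluor signal was read.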

Test [9] deals with Progesterone receptor (Homo sapiens) (UniProt P06401). In words: qHTS assay to identify small molecule agonists of the progesterone receptor (PR) signaling pathway (AID 1346784; calls by dose curve; further: nearly all actives have a fitted effect of over 30% in size). An outline of the steps: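 HEK 293T PR-UAS-bla reporter cells, 2% charcoal-stripped FBS; 6 hr settle at 37C/5% CO2, compound (DMSO) 16 hr, LiveBLAzer B/G FRET substrate 2 hr RT, fluorescence intensity read.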
Sequence of Progesterone receptor (Homo sapiens) (P06401 whole entry, looked up): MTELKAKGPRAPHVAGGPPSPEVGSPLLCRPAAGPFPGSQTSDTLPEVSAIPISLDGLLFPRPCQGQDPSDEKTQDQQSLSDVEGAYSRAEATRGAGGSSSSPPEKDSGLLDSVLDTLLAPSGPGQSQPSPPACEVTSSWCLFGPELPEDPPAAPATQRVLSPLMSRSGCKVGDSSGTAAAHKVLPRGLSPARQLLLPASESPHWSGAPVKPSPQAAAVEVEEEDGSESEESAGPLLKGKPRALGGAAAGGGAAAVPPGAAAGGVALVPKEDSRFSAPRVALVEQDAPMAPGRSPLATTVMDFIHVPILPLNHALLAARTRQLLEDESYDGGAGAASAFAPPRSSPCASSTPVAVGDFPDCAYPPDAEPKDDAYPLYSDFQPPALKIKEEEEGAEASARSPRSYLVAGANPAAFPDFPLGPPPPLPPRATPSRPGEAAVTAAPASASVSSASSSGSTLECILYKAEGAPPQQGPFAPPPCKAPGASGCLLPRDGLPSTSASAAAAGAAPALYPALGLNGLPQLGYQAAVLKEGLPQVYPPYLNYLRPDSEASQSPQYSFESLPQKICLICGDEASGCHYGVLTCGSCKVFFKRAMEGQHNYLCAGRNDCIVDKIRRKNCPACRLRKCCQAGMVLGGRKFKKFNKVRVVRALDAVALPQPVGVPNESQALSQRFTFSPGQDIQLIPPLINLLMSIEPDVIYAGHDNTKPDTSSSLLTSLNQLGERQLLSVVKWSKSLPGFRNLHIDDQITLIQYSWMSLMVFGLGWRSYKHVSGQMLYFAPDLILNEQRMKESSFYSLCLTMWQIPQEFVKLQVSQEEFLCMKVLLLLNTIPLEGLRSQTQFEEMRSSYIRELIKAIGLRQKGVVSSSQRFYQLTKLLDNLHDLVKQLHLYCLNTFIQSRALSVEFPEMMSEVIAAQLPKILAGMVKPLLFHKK

Test [10] deals with Androgen receptor (Homo sapiens) (UniProt P10275). Nature of the test: qHTS assay to identify small molecule agonists of the androgen receptor (AR) signaling pathway in the presence of an antagonist (AID 1259381; calls by dose curve; further: nearly all actives have a fitted effect of over 15% in size). An outline of the steps: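 Reporter-gene luminescence from MDA-kb2 cells exposed 16hr at 37C (0% CO2) to 15-point compound titrations with 3.0uM final nilutamide as AR antagonist.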
Sequence of Androgen receptor (Homo sapiens) (P10275 whole entry, looked up): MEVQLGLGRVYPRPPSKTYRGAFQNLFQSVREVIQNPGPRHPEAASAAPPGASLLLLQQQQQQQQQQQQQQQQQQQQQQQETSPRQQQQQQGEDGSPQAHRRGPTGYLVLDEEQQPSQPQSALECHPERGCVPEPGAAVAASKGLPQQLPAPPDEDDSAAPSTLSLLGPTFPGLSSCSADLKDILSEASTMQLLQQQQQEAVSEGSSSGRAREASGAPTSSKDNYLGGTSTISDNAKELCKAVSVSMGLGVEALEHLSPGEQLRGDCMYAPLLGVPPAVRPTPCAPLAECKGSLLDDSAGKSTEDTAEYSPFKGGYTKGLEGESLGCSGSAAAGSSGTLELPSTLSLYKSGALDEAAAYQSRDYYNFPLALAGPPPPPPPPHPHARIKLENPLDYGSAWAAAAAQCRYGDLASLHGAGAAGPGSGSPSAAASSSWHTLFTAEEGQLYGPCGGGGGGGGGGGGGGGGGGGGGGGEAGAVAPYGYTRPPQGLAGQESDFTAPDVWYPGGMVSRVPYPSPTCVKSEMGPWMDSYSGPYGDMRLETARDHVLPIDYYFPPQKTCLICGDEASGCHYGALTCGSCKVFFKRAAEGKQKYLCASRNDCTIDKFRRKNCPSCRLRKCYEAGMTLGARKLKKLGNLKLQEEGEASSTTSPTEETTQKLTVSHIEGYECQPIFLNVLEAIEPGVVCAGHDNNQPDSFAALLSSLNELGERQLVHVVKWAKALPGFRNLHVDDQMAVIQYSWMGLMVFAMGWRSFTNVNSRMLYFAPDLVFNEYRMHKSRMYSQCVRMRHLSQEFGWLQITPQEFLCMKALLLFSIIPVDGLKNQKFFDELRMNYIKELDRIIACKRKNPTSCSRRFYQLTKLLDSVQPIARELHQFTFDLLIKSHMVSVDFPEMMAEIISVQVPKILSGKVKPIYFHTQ

Sequence of Estrogen receptor beta (Homo sapiens) (Q92731 whole entry, looked up): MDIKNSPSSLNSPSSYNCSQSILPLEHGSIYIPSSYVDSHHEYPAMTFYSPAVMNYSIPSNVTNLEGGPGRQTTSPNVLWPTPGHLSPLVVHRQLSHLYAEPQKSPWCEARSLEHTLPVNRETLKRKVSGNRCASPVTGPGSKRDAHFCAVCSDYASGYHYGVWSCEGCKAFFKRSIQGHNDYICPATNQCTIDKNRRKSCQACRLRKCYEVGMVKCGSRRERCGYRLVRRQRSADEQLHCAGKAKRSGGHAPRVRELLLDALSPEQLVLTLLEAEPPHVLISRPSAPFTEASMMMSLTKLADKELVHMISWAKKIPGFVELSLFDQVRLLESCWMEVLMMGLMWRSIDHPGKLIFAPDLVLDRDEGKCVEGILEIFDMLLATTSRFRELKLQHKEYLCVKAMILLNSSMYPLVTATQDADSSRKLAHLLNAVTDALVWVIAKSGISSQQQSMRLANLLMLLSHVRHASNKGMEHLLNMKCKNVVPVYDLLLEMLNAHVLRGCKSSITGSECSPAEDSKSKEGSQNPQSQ
Sequence of Estrogen receptor (Homo sapiens) (P03372 whole entry, looked up): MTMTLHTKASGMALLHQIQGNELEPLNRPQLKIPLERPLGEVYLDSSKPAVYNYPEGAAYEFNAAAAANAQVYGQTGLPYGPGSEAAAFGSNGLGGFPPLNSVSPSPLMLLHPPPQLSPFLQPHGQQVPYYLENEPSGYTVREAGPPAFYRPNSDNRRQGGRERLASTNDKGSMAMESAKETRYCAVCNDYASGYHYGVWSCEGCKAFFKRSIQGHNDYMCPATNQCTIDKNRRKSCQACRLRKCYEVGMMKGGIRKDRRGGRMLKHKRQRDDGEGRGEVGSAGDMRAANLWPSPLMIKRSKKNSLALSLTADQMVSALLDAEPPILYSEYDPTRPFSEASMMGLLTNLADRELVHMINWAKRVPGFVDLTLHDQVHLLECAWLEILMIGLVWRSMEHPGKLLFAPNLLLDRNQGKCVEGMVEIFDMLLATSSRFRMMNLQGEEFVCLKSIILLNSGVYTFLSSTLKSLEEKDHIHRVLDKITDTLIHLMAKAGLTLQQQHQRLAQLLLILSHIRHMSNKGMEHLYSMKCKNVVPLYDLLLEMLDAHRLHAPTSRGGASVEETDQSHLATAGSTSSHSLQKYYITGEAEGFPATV
Sequence of Thyrotropin receptor (Homo sapiens) (P16473 whole entry, looked up): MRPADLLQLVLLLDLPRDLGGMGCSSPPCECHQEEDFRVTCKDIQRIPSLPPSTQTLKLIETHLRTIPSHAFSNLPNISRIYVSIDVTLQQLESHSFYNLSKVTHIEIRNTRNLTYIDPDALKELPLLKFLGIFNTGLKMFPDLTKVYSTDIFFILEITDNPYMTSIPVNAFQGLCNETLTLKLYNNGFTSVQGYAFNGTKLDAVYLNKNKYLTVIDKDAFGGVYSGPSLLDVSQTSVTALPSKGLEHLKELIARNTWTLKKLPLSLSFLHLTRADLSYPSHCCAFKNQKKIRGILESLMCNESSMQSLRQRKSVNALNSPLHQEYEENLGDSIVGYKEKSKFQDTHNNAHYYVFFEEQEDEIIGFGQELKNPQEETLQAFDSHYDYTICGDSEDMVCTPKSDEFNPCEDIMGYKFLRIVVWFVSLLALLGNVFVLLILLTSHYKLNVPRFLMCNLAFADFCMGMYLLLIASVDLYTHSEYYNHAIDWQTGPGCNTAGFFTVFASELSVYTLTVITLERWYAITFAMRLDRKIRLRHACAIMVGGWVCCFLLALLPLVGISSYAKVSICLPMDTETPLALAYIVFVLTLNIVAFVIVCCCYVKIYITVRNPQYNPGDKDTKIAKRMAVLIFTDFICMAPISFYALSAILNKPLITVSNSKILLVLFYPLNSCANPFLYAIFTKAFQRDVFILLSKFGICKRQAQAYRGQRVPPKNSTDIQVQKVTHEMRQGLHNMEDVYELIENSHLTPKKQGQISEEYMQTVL

`C=CS(=O)(=O)O`: the Potency entry in test [1], in [2], in [3], in test [4], in [5] and in [6] was “inactive” throughout. Besides, the Potency entry in test [7], in test [8] and in test [9] was “inactive” throughout.

Regarding `CCCCCCCCCCCCc1ccccc1O`, the Potency in test [1] was 1.35 µM (active); in test [2], 61.1 µM (active); in test [3], 30.2 µM (active) and 27.3 µM (active); in test [4], 47.9 µM (active) and 43.3 µM (active); in test [8], 68.6 µM (active). Also, the Potency entry in test [10] is “inactive”.

As for `C=CC(=O)OCCCCCCCC`, the Potency result in test [1], in test [2], in test [3], in test [4], in test [5] and in test [6] was “inactive” throughout. Further, the Potency entry in test [7] and in test [8] was “inactive” each time.

As for `CCOc1ccccc1C(N)=O`, the Potency entry in [1], in test [2], in test [3], in test [10], in test [4] and in test [5] was “inactive” each time. Moreover, the Potency result in [6], in test [7], in [8] and in test [9] was “inactive” throughout.

In the case of `CC(C)(C)c1ccc(O)c(C(C)(C)C)c1`, the Potency entry in test [1], in test [2], in [5], in test [6], in test [7] and in [8] was “inactive” in each case. For the same compound, in [9], the Potency entry is “inactive”. Also, the Potency in [3] is 48.4 µM (active) and 54.5 µM (active); in [4], 60.9 µM (active).

Take `CC(=O)Nc1ccc(C(=O)CCl)cc1`: the Potency entry in [1], in test [3], in [10], in test [4], in [6] and in test [7] was “inactive” each time. Also, the Potency result in test [8] is “inactive”. In addition, in [2], the Potency is 54.5 µM (active).

Regarding `Cc1ccc(S(=O)(=O)Oc2ccc(N=Nc3ccc(-c4ccc(N=Nc5c(O)ccc6cc(S(=O)(=O)O)cc(S(=O)(=O)O)c56)c(C)c4)cc3C)cc2)cc1`, the Potency result in test [1], in test [3], in test [10], in test [4], in [6] and in test [9] was “inactive” throughout. The Potency was 24.4 µM (active) and 17.8 µM (active) in test [2]; 61.4 µM (active) in test [7]; 27.4 µM (active) and 11.2 µM (active) in [8].

As to `CC(C)CCOCc1ccccc1`, the Potency entry in [1], in test [2], in test [3], in test [10], in test [4] and in test [5] was “inactive” each time. The Potency result in test [6], in test [7], in test [8] and in test [9] was “inactive” throughout.

Consider `O=C(OCc1ccccc1)c1ccc(O)cc1`, for which the Potency was 19.3 µM (active) in test [1]; 30.6 µM (active) and 29.8 µM (active) in test [5]. In addition, the Potency result in [2], in [3], in test [4], in test [6], in [7] and in [8] was “inactive” each time.

With `CC(=O)C1=C(C)[C@@H]2C[C@@]3(C1)[C@H](C)CC[C@H]3C2(C)C`, the Potency entry in test [1], in test [2], in [3], in test [4], in test [5] and in test [6] was “inactive” each time. For the same compound, the Potency entry in test [8] and in test [9] was “inactive” throughout.

`COC(=O)/C=C/c1ccccc1`: the Potency result in test [1], in test [2], in test [3], in test [4], in test [5] and in [6] was “inactive” throughout. In addition, the Potency result in test [7], in test [8] and in [9] was “inactive” in each case.

For the compound `Nc1nc(=S)c2[nH]cnc2[nH]1`, the Potency entry in test [1], in test [2], in test [10], in test [5], in test [6] and in test [7] was “inactive” throughout. Also, the Potency entry in test [8] was “inactive”. For the same compound, in [3], the Potency was 3.06 µM (active) and 2.98 µM (active).

`O=C(O)Cn1cnnn1`: the Potency entry in [1], in [2], in test [3], in test [10], in test [4] and in test [5] was “inactive” each time. For the same compound, the Potency entry in test [6], in test [7], in [8] and in test [9] was “inactive” each time.

`CC(C)(O)CCC(C)(C)O`: the Potency entry in test [1], in test [2], in test [3], in test [10], in test [4] and in test [5] was “inactive” throughout. For the same compound, the Potency entry in test [6], in test [7], in [8] and in [9] was “inactive” throughout.

Take `O=Nc1ccc(Nc2ccccc2)cc1`: the Potency in [1] was 68.6 µM (active); in [2], 54.8 µM (active) and 54.5 µM (active); in test [3], 61.4 µM (active) and 48.6 µM (active); in test [4], 61.4 µM (active). Moreover, the Potency entry in [10], in [5] and in test [8] was “inactive” throughout.

As to `C=C(C)C1CC=C(C)C(OC(C)=O)C1` (configuration not stated), the Potency result in test [1], in test [2], in test [3], in test [4], in [5] and in test [6] was “inactive” throughout. Also, the Potency result in test [7], in test [8] and in [9] was “inactive” each time.

As for `O=Cc1ccc(Cl)cc1`, the Potency result in test [1], in test [2], in test [3], in [10], in [4] and in test [6] was “inactive” in each case. Further, the Potency entry in [7], in test [8] and in [9] was “inactive” throughout.

In the case of `Nc1nc2ccccc2[nH]1`, the Potency result in [2], in test [3], in [4], in test [5], in test [6] and in test [7] was “inactive” in each case. The Potency entry in test [8] is “inactive”.

Turning to `Cc1cc(Cc2cc(C)cc(C(C)(C)C)c2O)c(O)c(C(C)(C)C)c1`, the Potency is 61.4 µM (active) and 68.6 µM (active) in test [2]; 13.8 µM (active) and 21.7 µM (active) in test [3]; 17.3 µM (active) and 21.7 µM (active) in [4]. In addition, the Potency result in test [5], in [6] and in [7] was “inactive” in each case.

With `CC(C)(c1ccccc1)c1ccc(Nc2ccc(C(C)(C)c3ccccc3)cc2)cc1`, the Potency entry in [2], in test [3], in test [4], in test [5], in test [6] and in test [7] was “inactive” in each case. Further, the Potency entry in [8] is “inactive”.

Turning to `CC(C)CCCCCCc1ccc(O)cc1`, the Potency in test [2] was 27.8 µM (active) and inactive; in [3], 3.92 µM (active) and 61.1 µM (active); in test [4] it was 5.54 µM (active) and inactive; in test [5], 15.6 µM (active) and 27.3 µM (active); in test [8], 27.8 µM (active) and inactive.

Source of the values: PubChem BioAssay (Tox21).
